Measured values from PubChem BioAssay (Tox21).
Records with an inconclusive call do not appear. Where a call stands in place of a potency, no number is given. The source made the active and inactive calls. Unless noted, calls come from the whole dose curve; as a rule, active = well fitted curve in the direction sought with a large enough effect in the repeat runs; inconclusive = weak or mixed curves; inactive = no such curve, though single readings can be large; an effect the other way counts as inactive or inconclusive.

What was measured:
[1] = target: Androgen receptor (Homo sapiens) (UniProt P10275); test: qHTS assay to identify small molecule antagonists of the androgen receptor (AR) signaling pathway using the MDA cell line in the presence of 0.5 nM R1881 (AID 1259243); note: nearly all actives have a fitted effect of over 50% in size; note: potency is the fitted concentration of half-maximal effect
Outline: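 MDA-kb2 cells (MMTV-luciferase, responsive to AR and GR) at 3,000/well, rested 5 h at 37C, 0% CO2, then given compounds plus 0.5 nM R1881 (final) for 16 hr. Luciferase read with ONE-Glo after 30 min at room temperature.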

[2] = target: Estrogen receptor (Homo sapiens) (UniProt P03372); test: qHTS assay to identify small molecule antagonists of the estrogen receptor alpha (ER-alpha) signaling pathway using the BG1 cell line in the presence of 0.1 nM 17-beta-estradiol (AID 1259244); note: nearly all actives have a fitted effect of over 50% in size
Outline: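 VM7Luc4E2 cells (endogenous full-length ER-alpha, 4×ERE-luciferase), kept 5 days in phenol red-free, charcoal-stripped FBS medium; 4,000 cells/well. Compounds added with 0.1 nM (final) 17beta-estradiol, 22 hr at 37C; luminescence read with ONE-Glo after 30 min.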

[3] = qHTS assay to identify small molecule HDAC inhibitors (AID 1259364); note: top concentration of the series differs between compounds; nearly all actives have a fitted effect of over 45% in size
Outline: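 Wild-type HCT-116 cells, plated overnight at 37 C, exposed to compounds 2 hr at 37 C; luminogenic HDAC-Glo substrate then added 30 min at room temperature. Luminescence reports relative endogenous class I/II HDAC activity.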

[4] = qHTS assay to identify small molecule HDAC inhibitors - cell viability counter screen (AID 1259365); note: series mostly up to about 92 µM; nearly all actives have a fitted effect of over 50% in size
Outline: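 CellTiter-Glo luminescence (30 min, room temperature) reported viability after a 2 h compound exposure at 37 C. Cells: wild-type HCT-116, 1,500 per well, seeded the night before.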

[5] = qHTS assay to identify small molecule agonists of the sonic hedgehog signaling (Shh) pathway - cell viability counter screen (AID 1259366); note: nearly all actives have a fitted effect of over 50% in size; note: potency is the fitted concentration of half-maximal effect
Outline: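 Cytotoxicity counter screen: CellTiter-Fluor reagent added after 23 h compound exposure, then 1 h at 37C and fluorescence read. Cells were 3T3 Gli1-Luc, seeded 2,000 per well and dosed 4 h post-plating.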

[6] = qHTS assay to identify small molecule antagonists of the sonic hedgehog signaling (Shh) pathway - cell viability counter screen (AID 1259367); note: nearly all actives have a fitted effect of over 55% in size; note: potency is the fitted concentration of half-maximal effect
Outline: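 After a 4 hr settling period, 3T3 Gli1-Luc cells were treated with DMSO-dissolved chemicals and conditioned medium, kept 24 hr at 37C in 5% CO2, and assayed for viability by CellTiter-Fluor fluorescence following 1 hr reagent incubation.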

[7] = qHTS assay to identify small molecule agonists of the sonic hedgehog signaling (Shh) pathway (AID 1259368; calls by dose curve;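 note: NIH/3T3-derived 3T3Gli1-Luc cells carrying a stable Gli1-driven firefly luciferase reporter; series mostly up to about 92 µM; nearly all actives have a fitted effect of over 15% in size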)
Outline: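 NIH/3T3-derived 3T3Gli1-Luc cells with stably integrated Gli1-driven firefly luciferase, 2,000 cells/well, compounds added after 4 hr. Incubated 24 hr at 37C, 5% CO2; luminescence read after 30 min with luciferase reagent at room temperature.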

[8] = qHTS assay to identify small molecule antagonists of the sonic hedgehog signaling (Shh) pathway (AID 1259369; calls by dose curve; note: nearly all actives have a fitted effect of over 45% in size; note: potency is the fitted concentration of half-maximal effect)
Outline: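 NIH/3T3-derived Gli1-Luc reporter cells plated 4 h, dosed with compound, then stimulated with conditioned medium for 24 h at 37 C. Firefly luciferase luminescence read after 30 min with detection reagent at room temperature.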

[9] = qHTS assay to identify small molecule agonists of the androgen receptor (AR) signaling pathway in the presence of an antagonist - cell viability counter screen (AID 1259379); note: nearly all actives have a fitted effect of over 25% in size; note: potency is the fitted concentration of half-maximal effect
Outline: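 MDA-kb2 cells (MMTV-luciferase, AR/GR), 3,000/well, 5 h attachment, then 3.0 µM nilutamide (final) and compounds at 15 concentrations. Viability by CellTiter-Fluor fluorescence after 16 h at 37 °C, 0% CO2, in the reporter wells.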

[10] = qHTS assay to identify small molecule agonists of the estrogen receptor beta (ER-beta) signaling pathway - cell viability counter screen (AID 1259380); note: nearly all actives have a fitted effect of over 30% in size; note: potency is the fitted concentration of half-maximal effect
Outline: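 ER-beta-UAS-bla HEK293T cells in medium with 2% charcoal-stripped FBS, pre-incubated 6 hr, then treated 16 hr at 37C. Cytotoxicity read in the same wells by CellTiter-Glo luminescence after 30 min at room temperature.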

[11] = target: Androgen receptor (Homo sapiens) (UniProt P10275); test: qHTS assay to identify small molecule agonists of the androgen receptor (AR) signaling pathway in the presence of an antagonist (AID 1259381; calls by dose curve; note: nearly all actives have a fitted effect of over 15% in size)
Outline: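 MDA-kb2 cells carrying MMTV-luciferase (AR/GR responsive), 3,000 cells/well, co-treated with 3.0 uM nilutamide final. Compounds at 15 concentrations, 16 hr at 37C without CO2. Luciferase luminescence read after 30 min with ONE-Glo.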

[12] = qHTS assay to identify small molecule antagonists of the estrogen receptor beta (ER-beta) signaling pathway - cell viability counter screen (AID 1259382); note: nearly all actives have a fitted effect of over 55% in size; note: potency is the fitted concentration of half-maximal effect
Outline: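 ER-beta-UAS-bla HEK293T cells in 2% charcoal-stripped FBS medium, treated with compound plus 1 nM 17-beta-estradiol for 16 h at 37C. Viability read by CellTiter-Glo luminescence after 30 min at room temperature in the same wells.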

[13] = target: Estrogen receptor (Homo sapiens) (UniProt P03372); test: qHTS assay to identify small molecule agonists of the estrogen receptor alpha (ER-alpha) signaling pathway in the presence of an antagonist (AID 1259383; calls by dose curve; note: nearly all actives have a fitted effect of over 15% in size; note: potency is the fitted concentration of half-maximal effect; for activation: top concentration of the series differs between compounds)
Outline: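 VM7Luc4E2 cells express endogenous full-length ER-alpha with an ERE-luciferase reporter and were hormone-deprived for 5 days. Compounds at 15 concentrations were added with 10.0nM ICI-182,780 for 22hr at 37C. Luminescence was read with ONE-Glo.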

[14] = qHTS assay to identify small molecule agonists of the estrogen receptor alpha (ER-alpha) signaling pathway in the presence of an antagonist - cell viability counter screen (AID 1259386);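 note: cells exposed to compounds for 22 h at 37 °C before the viability read; nearly all actives have a fitted effect of over 30% in size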; note: potency is the fitted concentration of half-maximal effect
Outline: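 Cell viability in VM7Luc4E2 cells (endogenous full-length ER-alpha) measured by CellTiter-Fluor fluorescence in the same wells as the luciferase screen. Cells pre-cultured 5 days in charcoal-stripped serum, then treated 22 h with compounds at 15 concentrations plus 10.0nM ICI-182,780.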

[15] = qHTS assay to identify small molecule antagonists of the androgen receptor (AR) signaling pathway using the MDA cell line in the presence of 0.5 nM R1881 - cell viability counter screen (AID 1259242); note: nearly all actives have a fitted effect of over 45% in size; note: potency is the fitted concentration of half-maximal effect
Outline: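 MDA-kb2 cells (MMTV-luciferase, AR/GR responsive) were treated with compounds plus 0.5 nM R1881 (final) for 16 hr at 37C, 0% CO2. Viability was then read in the same wells as live-cell protease fluorescence (CellTiter-Fluor, 30 min).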

[16] = target: Estrogen receptor beta (Homo sapiens) (UniProt Q92731); test: qHTS assay to identify small molecule antagonists of the estrogen receptor beta (ER-beta) signaling pathway (AID 1259378; active = well fitted inhibition curve with a large enough effect in the signal ratio in the repeat runs, not every such curve was filed as active; the % refers to the signal ratio; note: potency is the fitted concentration of half-maximal effect)
Outline: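 ER-beta-UAS-bla HEK293T (GripTite) cells in 2% charcoal-stripped FBS medium were preincubated 6 hr at 37C, dosed with compound, then stimulated with 1 nM E2 (final) for 16 hr; beta-lactamase reporter read by B/G FRET fluorescence after 2 hr substrate loading.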

[17] = qHTS assay to identify small molecule agonists or antagonists of the thyroid stimulating hormone receptor (TSHR) signaling pathway - wild type cell line counter screen (AID 1259384; calls by dose curve)
Outline: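 Wild-type HEK293 cells were plated 18 h at 37 C/5% CO2, pin-dosed with compound plus Ro20-1724 medium, held 30 min at room temperature, then given cAMP-d2 and anti-cAMP-cryptate; fluorescence was read after 1 h. Fifteen concentrations, triplicate.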

[18] = target: Thyrotropin receptor (Homo sapiens) (UniProt P16473); test: qHTS assay to identify small molecule antagonists of the thyroid stimulating hormone receptor (TSHR) signaling pathway (AID 1259385; calls by dose curve; note: nearly all actives have a fitted effect of over 20% in size; note: potency is the fitted concentration of half-maximal effect)
Outline: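 TSHR-HEK293 cells were plated and held 18 h at 37C/5% CO2, then given compound plus Ro20-1724 and stimulated with TSH at 1.5 ng/mL final. After 30 min at room temperature, cAMP was detected with cAMP-d2/anti-cAMP-cryptate (1 h) by fluorescence.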

[19] = qHTS assay to identify small molecule phospholipidosis (PLD) inducers (AID 1259344; active = well fitted curve in the direction sought with a large enough effect; an effect the other way counts as inactive or inconclusive)
Outline: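 HepG2 cells grown on collagen I take up LipidTOX Red while exposed to compound for 24 h; after fixation they are imaged at 20x and pit metrics are extracted.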

[20] = target: Estrogen receptor beta (Homo sapiens) (UniProt Q92731); test: qHTS assay to identify small molecule agonists of the estrogen receptor beta (ER-beta) signaling pathway (AID 1259377; active = well fitted activation curve with a large enough effect in the signal ratio in the repeat runs, not every such curve was filed as active; the % refers to the signal ratio; note: potency is the fitted concentration of half-maximal effect)
Outline: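 Ratiometric beta-lactamase FRET read-out came after 2 h substrate loading at room temperature. It followed 16 h compound treatment at 37C of GripTite HEK293T cells carrying a UAS-bla reporter, plated in 2% charcoal-stripped FBS medium.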

Chain of Thyrotropin receptor (Homo sapiens) (P16473 whole entry, looked up): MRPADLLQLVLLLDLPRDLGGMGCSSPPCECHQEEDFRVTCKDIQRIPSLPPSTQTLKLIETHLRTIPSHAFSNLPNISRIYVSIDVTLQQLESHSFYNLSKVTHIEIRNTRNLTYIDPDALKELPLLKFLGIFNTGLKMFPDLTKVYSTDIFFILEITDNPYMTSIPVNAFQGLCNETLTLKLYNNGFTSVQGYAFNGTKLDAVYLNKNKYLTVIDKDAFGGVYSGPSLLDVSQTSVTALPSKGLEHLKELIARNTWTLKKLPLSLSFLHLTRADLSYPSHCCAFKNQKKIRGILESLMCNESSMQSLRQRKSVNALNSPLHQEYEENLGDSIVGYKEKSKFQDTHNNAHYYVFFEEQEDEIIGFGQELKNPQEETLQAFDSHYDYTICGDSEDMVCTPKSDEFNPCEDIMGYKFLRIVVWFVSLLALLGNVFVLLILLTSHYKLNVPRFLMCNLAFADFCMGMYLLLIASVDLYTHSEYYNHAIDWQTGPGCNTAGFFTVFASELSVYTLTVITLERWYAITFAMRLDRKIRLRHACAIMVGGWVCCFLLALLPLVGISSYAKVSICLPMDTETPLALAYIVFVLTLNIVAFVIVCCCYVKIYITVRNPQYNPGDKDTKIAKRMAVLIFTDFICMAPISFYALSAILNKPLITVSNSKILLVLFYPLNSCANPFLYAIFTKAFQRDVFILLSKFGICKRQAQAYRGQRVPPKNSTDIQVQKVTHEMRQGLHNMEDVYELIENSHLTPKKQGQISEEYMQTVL
Chain of Estrogen receptor (Homo sapiens) (P03372 whole entry, looked up): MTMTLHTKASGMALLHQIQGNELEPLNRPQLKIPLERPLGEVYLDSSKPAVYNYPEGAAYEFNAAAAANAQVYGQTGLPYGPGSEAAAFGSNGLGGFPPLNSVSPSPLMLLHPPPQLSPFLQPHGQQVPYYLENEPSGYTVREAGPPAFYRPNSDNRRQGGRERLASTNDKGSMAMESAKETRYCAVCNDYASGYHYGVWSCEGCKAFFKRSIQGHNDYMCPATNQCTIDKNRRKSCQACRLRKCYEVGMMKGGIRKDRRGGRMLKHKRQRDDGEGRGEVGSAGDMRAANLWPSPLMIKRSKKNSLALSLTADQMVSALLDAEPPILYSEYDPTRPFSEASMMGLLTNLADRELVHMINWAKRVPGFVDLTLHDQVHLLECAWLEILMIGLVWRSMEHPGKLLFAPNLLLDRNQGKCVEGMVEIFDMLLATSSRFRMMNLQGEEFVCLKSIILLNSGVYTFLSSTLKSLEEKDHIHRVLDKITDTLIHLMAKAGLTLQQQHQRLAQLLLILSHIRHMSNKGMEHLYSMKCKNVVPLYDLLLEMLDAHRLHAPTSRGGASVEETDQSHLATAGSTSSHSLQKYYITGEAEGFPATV
Chain of Androgen receptor (Homo sapiens) (P10275 whole entry, looked up): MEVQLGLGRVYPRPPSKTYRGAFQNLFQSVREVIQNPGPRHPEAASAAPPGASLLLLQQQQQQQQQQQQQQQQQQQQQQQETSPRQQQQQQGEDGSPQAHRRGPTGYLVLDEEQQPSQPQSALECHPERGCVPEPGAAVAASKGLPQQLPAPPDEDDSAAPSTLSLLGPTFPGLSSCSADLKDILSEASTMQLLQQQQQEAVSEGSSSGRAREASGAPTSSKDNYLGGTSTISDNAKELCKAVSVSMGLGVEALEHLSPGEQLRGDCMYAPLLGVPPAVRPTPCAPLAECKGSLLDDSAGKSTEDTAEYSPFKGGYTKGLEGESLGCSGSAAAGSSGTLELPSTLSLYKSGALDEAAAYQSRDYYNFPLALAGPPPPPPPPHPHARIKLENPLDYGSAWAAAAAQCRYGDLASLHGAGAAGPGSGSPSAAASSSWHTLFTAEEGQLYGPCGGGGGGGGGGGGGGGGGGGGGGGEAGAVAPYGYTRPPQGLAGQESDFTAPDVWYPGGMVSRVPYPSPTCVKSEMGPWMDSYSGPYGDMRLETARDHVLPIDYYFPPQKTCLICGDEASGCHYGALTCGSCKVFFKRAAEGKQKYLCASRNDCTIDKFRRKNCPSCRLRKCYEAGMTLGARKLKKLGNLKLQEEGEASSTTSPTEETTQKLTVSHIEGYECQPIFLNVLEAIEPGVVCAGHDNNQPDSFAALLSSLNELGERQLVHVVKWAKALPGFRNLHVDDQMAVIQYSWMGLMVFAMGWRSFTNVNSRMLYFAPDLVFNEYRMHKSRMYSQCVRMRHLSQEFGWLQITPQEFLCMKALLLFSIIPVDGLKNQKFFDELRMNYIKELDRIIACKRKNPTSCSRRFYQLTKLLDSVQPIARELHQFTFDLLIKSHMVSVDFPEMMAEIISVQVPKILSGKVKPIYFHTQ
Chain of Estrogen receptor beta (Homo sapiens) (Q92731 whole entry, looked up): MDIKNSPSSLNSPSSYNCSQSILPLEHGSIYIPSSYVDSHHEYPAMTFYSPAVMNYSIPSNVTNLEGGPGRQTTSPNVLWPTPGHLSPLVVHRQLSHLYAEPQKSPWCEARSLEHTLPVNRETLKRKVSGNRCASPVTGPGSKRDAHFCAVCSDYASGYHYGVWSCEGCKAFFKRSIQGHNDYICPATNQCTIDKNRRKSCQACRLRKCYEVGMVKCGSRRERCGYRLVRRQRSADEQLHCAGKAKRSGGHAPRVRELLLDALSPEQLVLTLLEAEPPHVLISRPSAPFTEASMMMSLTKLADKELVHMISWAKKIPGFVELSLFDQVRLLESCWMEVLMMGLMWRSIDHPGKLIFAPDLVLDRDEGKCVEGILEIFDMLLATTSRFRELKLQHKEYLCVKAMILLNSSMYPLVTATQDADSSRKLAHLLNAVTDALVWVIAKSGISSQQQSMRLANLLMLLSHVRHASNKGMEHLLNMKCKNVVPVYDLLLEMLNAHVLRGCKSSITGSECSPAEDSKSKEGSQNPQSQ

Structure (SMILES)	Potency [1]	Potency [2]	Potency [3]	Potency [4]	Potency [5]	Potency [6]	Potency [7]	Potency [8]	Potency [9]	Potency [10]	outcome [11]	Potency [12]	Potency [13]	Potency [14]	Potency [15]	Potency [16]	outcome [17]	Potency [18]	Potency [19]	Potency [20]
Cc1ccc(C)cc1	inactive	inactive	inactive	inactive	inactive	inactive	inactive	inactive	inactive	inactive	inactive	inactive	inactive	inactive						
CN1CCC[C@@H]1CCO[C@](C)(c1ccccc1)c1ccc(Cl)cc1			inactive	inactive	23.7 µM (active)					23.7 µM (active)		21.1 µM (active)			26.6 µM (active)	18.8 µM (active)	inactive	29.8 µM (active)		
CCC(C)[O-].CCC(C)[O-].CCOC(=O)/C=C(/C)[O-].[Al+3]				inactive		inactive	inactive		inactive	inactive		inactive		inactive	inactive		inactive	inactive		
C#C[C@]1(O)CC[C@H]2[C@@H]3[C@H](C)CC4=C(CCC(=O)C4)[C@H]3CC[C@@]21C		inactive	inactive	inactive	inactive	inactive	inactive	29.8 µM (active)	inactive	inactive		inactive	0.0841 µM (active)	inactive		inactive			inactive	0.188 µM (active)
COc1ccc(NC(=O)CC(C)=O)cc1				inactive	inactive	inactive	inactive		inactive	inactive		inactive		inactive	inactive	inactive	inactive	inactive		inactive
O=C(O)CCN(C1(C(=O)NO)CCCC1)S(=O)(=O)c1ccc(Oc2ccc(F)cc2)cc1				inactive		inactive	inactive	inactive	inactive	inactive		inactive		inactive	inactive		inactive	inactive		inactive
CCN(CC)C(=O)c1cc(S(=O)(=O)Cc2ccccc2)c(N2CCC(c3ccccc3)CC2)cc1N(CC)CCN(C)C		inactive	inactive	inactive	13.5 µM (active)	9.58 µM (active)		6.78 µM (active)				19.1 µM (active)	inactive	inactive		21.4 µM (active)	inactive		inactive	inactive
Cc1ccc(C(=O)O)cc1				inactive	inactive	inactive	inactive	inactive	inactive			inactive		inactive	inactive		inactive	inactive		
CNc1ccc([N+](=O)[O-])cc1	15.4 µM (active)	inactive	inactive	inactive	19.4 µM (active)	inactive	inactive	inactive	48.7 µM (active)	inactive	inactive	inactive	inactive	34.4 µM (active)		inactive	inactive	inactive		inactive
CC(C)(C)NSc1nc2ccccc2s1	inactive	inactive	inactive	inactive	inactive	inactive	inactive	inactive	inactive		inactive	inactive	inactive	inactive		inactive	inactive	inactive		inactive
S=C([S-])NCCNC(=S)[S-].S=C([S-])NCCNC(=S)[S-].[Mn+2].[Zn+2]			inactive	inactive		inactive	inactive		inactive			inactive		inactive	inactive		inactive	inactive		inactive
O=c1[nH]c2ccccc2n1CCCN1CCN(C(c2ccccc2)c2ccccc2)CC1			inactive	inactive			inactive	3.35 µM (active)		11.9 µM (active)					inactive		inactive	inactive		
COc1cccc(OC)c1C(=O)O				inactive	inactive	inactive	inactive	inactive				inactive		inactive	inactive	inactive	inactive	inactive		inactive
CN(C)[C@@H](CCOc1cccc2ccccc12)c1ccccc1	26.6 µM (active)	inactive		inactive					29.8 µM (active)	23.7 µM (active)	inactive	15 µM (active)	inactive	inactive		29.8 µM (active)	inactive	inactive		inactive
Sc1nc2ccccc2s1				inactive	inactive			54.5 µM (active)	inactive	inactive		inactive		inactive	inactive	inactive		inactive		inactive
